Data as given in PubChem BioAssay (NCI).
This is part of a sample that, as a whole, favours compounds with a hit. Of some 79,000 tested, about 15% had one in any assay. Unmarked numbers belong to inactive results. Activity calls are given as the source filed them. Rule as the data show it: active = growth inhibition above about 70%; inactive = the rest.

Assay: NCI Yeast Anticancer Drug Screen. Data for the mgt1 strain (AID 153)
Conditions: S. cerevisiae mgt1 mutant growth inhibition, hits give high values
Procedure: Growth inhibition of yeast strains with defined genetic alterations is measured as a screen for potential anti-cancer activity. Selected strains with alterations in DNA damage repair or cell cycle control were exposed to compounds and growth inhibition was measured relative to vehicle treated controls. The strain used in this assay is mgt1

Structure (SMILES) | growth inhibition (at 1.2 µM) [%] | growth inhibition (at 3.7 µM) [%] | growth inhibition (at 11.0 µM) [%] | growth inhibition (at 33.0 µM) | growth inhibition (at 100.0 µM)
COC(=O)C(=O)CC(=O)c1cccc(OC)c1 | -1 | -4 | 2 | 14% | 40%
Fc1ccc(Nc2ccc3ccccc3c2)cc1 | -2 | -1 | -2 | 54% | 94% (active)
CCCNC(=O)OCc1c(COC(=O)NCCC)c(-c2ccc(Cl)c(Cl)c2)n2c1CCC2 | -48 | -35 | -30 | -7% | 50%
CC1=NN(C(=O)c2ccccc2O)C(=O)/C1=C/c1ccco1 | -5 | 27 | 65 | 88% (active) | 96% (active)
O=C(NCCCCN1CC2CCCC2C1)C(C1CCCCC1)C1CCCCC1 (stereo not given) | 4 | 5 | 40 | 94% (active) | 98% (active)
O=C(/N=N/C(=O)Oc1ccccc1)Oc1ccccc1 | -61 | -61 | -63 | -29% | 57%
Nc1cc2ccccc2cc1N | -30 | -42 | -33 | -23% | -18%
O=C1C(CCSc2ccccc2)C(=O)N(c2ccccc2)C1c1ccccc1 (stereo not given) | 8 | -18 | 8 | 97% (active) | 89% (active)
